KCNK3 block: human KCNK3 channel inhibition, primary screen; AID 602410; 0.84% of 340,000 active; B-score at 10 µM; O14649; CHO-KCNK3 thallium flux, FluxOR fluorescence; stronger effect = lower value;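 active = B-score under library mean minus 4 SD, starting fluorescence ratio at most library mean plus 5 SD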;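 note: more negative B-score means stronger inhibition of thallium flux through KCNK3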
ANO1 block: mouse TMEM16A channel inhibition, primary screen; Q8BHY3; HEK293 TMEM16A/YFP iodide influx fluorescence, ionomycin; normalized B-score (activity score, 25-100; higher = stronger inhibition) at 10 µM; 1.2% of 310,000 active; AID 588511;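 active = ratio plate-corrected score three or more library SD toward inhibition, starting fluorescence score within five deviations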;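 note: score derived from kinetic fluorescence span divided by baseline fluorescence per well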
Kir21 inh: blocks the mouse Kir2.1 inward-rectifier potassium channel; P35561; HEK293-Kir2.1, FluxOR thallium flux fluorescence; stronger effect = lower value; B-score at 10 µM; 0.85% of 310,000 active; AID 1672;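 active = fluorescence ratio B-score at or below minus 3 SD of library scores, with starting-brightness B-score within 2 SD, cut at about -4.2 in these data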;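 note: channel flux triggered by added potassium and thallium sulfate stimulus; B-score of peak minus minimum fluorescence over baseline after thallium stimulus; more negative B-score means stronger Kir2.1 block with less thallium influx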
Target sequence (P35561 whole entry, looked up): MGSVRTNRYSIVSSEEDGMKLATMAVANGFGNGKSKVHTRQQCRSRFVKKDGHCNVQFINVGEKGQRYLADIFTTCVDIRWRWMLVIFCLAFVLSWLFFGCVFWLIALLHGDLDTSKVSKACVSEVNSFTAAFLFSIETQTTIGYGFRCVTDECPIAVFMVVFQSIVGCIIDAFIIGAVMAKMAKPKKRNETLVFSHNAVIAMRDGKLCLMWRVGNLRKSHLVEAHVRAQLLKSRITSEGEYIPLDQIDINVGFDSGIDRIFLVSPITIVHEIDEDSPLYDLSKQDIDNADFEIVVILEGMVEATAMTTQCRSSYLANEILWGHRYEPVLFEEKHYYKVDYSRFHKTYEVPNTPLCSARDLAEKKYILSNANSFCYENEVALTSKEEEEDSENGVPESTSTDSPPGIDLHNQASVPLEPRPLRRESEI
ANO1 activ: activates or potentiates the mouse TMEM16A chloride channel; B-score at 10 µM; 0.3% of 340,000 active; HEK293 TMEM16A/YFP-H148Q/I152L, iodide quench fluorescence; stronger effect = lower value;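 active = fluorescence-ratio B-score plate-corrected deviation score at least 3 library SD below zero, with starting fluorescence score within 5 deviations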;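 note: channel opened by trigger with iodide after compound preincubation; score built on the fluorescence ratio of max minus min over baseline; more negative score means more quench and so TMEM16A activation or potentiation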
KCNK9 inh: human KCNK9 channel inhibition; Q9NPC2; HEK293 KCNK9, FluxOR thallium flux fluorescence; stronger effect = lower value; B-score at 10 µM; 1.2% of 310,000 active; AID 488922;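 active = ratio B-score over 3 SD below the library mean, with starting fluorescence within 5 SD of its mean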;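 note: negative B-score means less thallium flux so channel inhibition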
TMEM16A reconf: re-confirmation of mouse TMEM16A chloride channel inhibitors; shares compounds with ANO1 block; HEK293 TMEM16A/YFP-H148Q, iodide quench fluorescence; ionomycin added to raise cell calcium; inhibition, % at 10 µM; 39% of 2,300 active; AID 652189;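 active = mean duplicate percent inhibition, scaled so buffer wells are 0 and the reference blocker 100, over three buffer SD above buffer mean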
TMEM16A Ca cntr: calcium mobilization counter-screen hit for TMEM16A inhibitor series; shares compounds with ANO1 block; TMEM16A/YFP HEK293, Fluo4 calcium mobilization; 2% of 2,300 active; AID 652231; calcium response (% of ionomycin), % at 10 µM;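 active = duplicate-averaged calcium signal over 20% of the ionomycin maximum, relative to buffer baseline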;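 note: each well's signal is peak minus trough fluorescence divided by its pre-addition baseline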
YFP-HEK293 quench: counter-screen for TMEM16A inhibitors: effect in parental YFP-HEK293 cells; shares compounds with ANO1 block; iodide YFP quench, ionomycin; YFP ratio F(max-min)/F0 at 10 µM; 2,300 tested, under 10 active;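 active = yellow fluorescent protein signal ratio exceeding the buffer control mean by over 5 SD of those controls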;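 note: ratio is mean of duplicate wells from kinetic YFP trace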
ClC-1 rat inh: rat ClC-1 inhibition, TMEM16A specificity screen; ratio percent, % at 10 µM; CHO ClC-1-YFP, iodide influx fluorescence quench; iodide control reads 0, buffer control 100; 2,300 tested, under 10 active; shares compounds with ANO1 block;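 active = duplicate-mean ratio percent above the mean of iodide-only control wells, which defines zero, plus 5 of their SD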;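 note: higher percent means stronger block of ClC-1 iodide influx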
Each line names hits and unclear results; the compound was inactive in the other large screens (follow-up assays come after a bar, where shown). Compounds with a hit are over-represented: about 3.5% of the library has one in this group of screens.

COc1ccc(C(=O)OCCc2ccc(O)cc2)cc1	ANO1 block 25 | TMEM16A reconf inactive | TMEM16A Ca cntr inactive | YFP-HEK293 quench inactive | ClC-1 rat inh inactive
N#Cc1ccc(OCCN2CCc3ccccc3C2)cc1	none
COc1cc(CNS(=O)(=O)c2ccc3c(c2)CC(C)N3C(=O)C2CCC2)cc(OC)c1OC (stereo not drawn)	ANO1 block 25 | TMEM16A reconf inactive | TMEM16A Ca cntr inactive | YFP-HEK293 quench inactive | ClC-1 rat inh inactive
COc1ccc(C2=NOC(C(=O)NCC(C)C)C2)cc1 (stereo not drawn)	ANO1 block 100 | TMEM16A reconf inactive | TMEM16A Ca cntr inactive | YFP-HEK293 quench inactive | ClC-1 rat inh inactive
CCOC(=O)Cn1c(=O)sc2ccccc21	none
CC(C)c1nc(SCC(=O)NCC2CCCO2)c2c(=O)n(C)c(=O)n(C)c2n1 (stereo not drawn)	none
Cc1ccc(NC(=O)Cc2ccc(Cl)c(Cl)c2)cc1S(=O)(=O)N(C)C	ANO1 block 25 | TMEM16A reconf 16.5% | TMEM16A Ca cntr inactive | YFP-HEK293 quench inactive | ClC-1 rat inh inactive
CCC(C(=O)OCC(=O)Nc1ccc(OC)cc1OC)c1ccccc1 (stereo not drawn)	none
Cc1ccc(C(=O)Nc2ncc([N+](=O)[O-])s2)cc1	ANO1 block 25 | TMEM16A reconf 50% | TMEM16A Ca cntr inactive | YFP-HEK293 quench inactive | ClC-1 rat inh inactive
N#CC1=C(N)Oc2cc(O)c(C=Nc3ccccc3)cc2C1c1ccccc1 (stereo not drawn)	none | TMEM16A reconf inactive | TMEM16A Ca cntr inactive | YFP-HEK293 quench inactive | ClC-1 rat inh inactive
C=CCN(c1ccccc1)S(=O)(=O)c1cccc(C(=O)NCC2CCCO2)c1 (stereo not drawn)	none
Cc1cc(C)c2nc(SC(C)C#N)cc(C)c2c1 (stereo not drawn)	ANO1 block 100 | TMEM16A reconf inactive | TMEM16A Ca cntr inactive | YFP-HEK293 quench inactive | ClC-1 rat inh inactive
CCN(c1ccccc1)S(=O)(=O)c1cc(NC(=O)COC(=O)C2CC2)ccc1Cl	ANO1 block 100 | TMEM16A reconf inactive | TMEM16A Ca cntr inactive | YFP-HEK293 quench inactive | ClC-1 rat inh inactive
Cc1c(Cl)cccc1NC(=S)NC1CCN(C(C)C)CC1	none
CC1CCN(c2nc(-c3cccnc3)nc3scc(-c4ccccc4)c23)CC1	none
CCOC(=O)C1=C(C)N=c2s/c(=C/c3ccc(OCC(=O)O)cc3)c(=O)n2C1c1ccc(F)cc1 (stereo not drawn)	none | TMEM16A reconf inactive | TMEM16A Ca cntr 30% | YFP-HEK293 quench inactive | ClC-1 rat inh inactive
Cc1ccc(C(=O)/C=C/c2ccc3c(c2)OCO3)o1	none
COc1ccc(CCNc2nc(-c3sc(C)nc3C)cs2)cc1OC	ANO1 block 100 | TMEM16A reconf 34% | TMEM16A Ca cntr inactive | YFP-HEK293 quench inactive | ClC-1 rat inh inactive
CS(=O)(=O)CCC(C(=O)O)N1C(=O)c2ccc(Oc3ccc(Cl)cc3)cc2C1=O (stereo not drawn)	none (no result: ANO1 activ)
CCCCNC(=O)c1sc(=S)n2c1[nH]c(=O)c1ccccc12	ANO1 block 100 | TMEM16A reconf 56% | TMEM16A Ca cntr inactive | YFP-HEK293 quench inactive | ClC-1 rat inh inactive
CN(C(=O)c1cccc(C#CC(C)(C)O)c1)C1CCCN(Cc2ccccc2F)C1 (stereo not drawn)	none
O=C(Nc1nc2ccccc2s1)Nc1ccc(F)cc1F	none

Compound activity from PubChem.
